In PubChem BioAssay (EPA / NIEHS):
Values joined by “and” are separate entries in the source; they are usually repeats but may differ in a detail not shown here. Identical values can stand only once. Results filed as inconclusive are left out. Some structures have more than one record in an assay (separate samples or runs), and their calls can disagree. Active and inactive are the calls of the source. How the source made its calls, unless noted: active means hit-call score of the fitted dose curve at least 0.9, where 1 is the maximum; inactive means score below 0.9.

Columns and labels:
[1] = target: Retinoic acid receptor RXR-alpha (Homo sapiens) (UniProt P19793); experiment: ATG_RXRa_TRANS: Attagene TRANS-FACTORIAL HepG2 Assay for human Retinoid X Receptor alpha (RXRa) (AID 2283012; active means hit-call score of the fitted dose curve at least 0.9, where 1 is the maximum)
Chain of Retinoic acid receptor RXR-alpha (Homo sapiens) (P19793 whole entry, looked up, the tested form may be a part): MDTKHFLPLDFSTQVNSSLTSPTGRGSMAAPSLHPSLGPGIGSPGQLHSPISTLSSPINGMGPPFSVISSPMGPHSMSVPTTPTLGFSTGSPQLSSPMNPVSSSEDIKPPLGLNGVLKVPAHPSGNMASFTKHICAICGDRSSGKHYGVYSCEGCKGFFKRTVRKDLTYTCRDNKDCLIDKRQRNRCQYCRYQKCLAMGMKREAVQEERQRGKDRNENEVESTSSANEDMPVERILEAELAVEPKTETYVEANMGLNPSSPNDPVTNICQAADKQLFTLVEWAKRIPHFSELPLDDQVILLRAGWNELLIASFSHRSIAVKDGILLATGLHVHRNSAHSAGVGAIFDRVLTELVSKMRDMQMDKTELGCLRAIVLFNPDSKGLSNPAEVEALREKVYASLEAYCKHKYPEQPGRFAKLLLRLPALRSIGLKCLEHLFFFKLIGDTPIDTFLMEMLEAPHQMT
Summary of the method: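 Transient transfection of human HepG2 with multiple GAL4-UAS reporter constructs; 24 h compound exposure; total RNA isolated, reverse-transcribed, PCR-amplified, 6-FAM labelled, HpaI-cut, resolved by capillary electrophoresis. Positive-direction fit versus DMSO.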

[2] = target: human Thyroid Receptor alpha (THRa1), THRA (gene 7067) (UniProt P10827); experiment: ATG_THRa1_TRANS: Attagene TRANS-FACTORIAL HepG2 Assay for human Thyroid Receptor alpha (THRa1) (AID 2283014; active means hit-call score of the fitted dose curve at least 0.9, where 1 is the maximum)
Chain of human Thyroid Receptor alpha (THRa1), THRA (gene 7067) (P10827 whole entry, looked up, the tested form may be a part): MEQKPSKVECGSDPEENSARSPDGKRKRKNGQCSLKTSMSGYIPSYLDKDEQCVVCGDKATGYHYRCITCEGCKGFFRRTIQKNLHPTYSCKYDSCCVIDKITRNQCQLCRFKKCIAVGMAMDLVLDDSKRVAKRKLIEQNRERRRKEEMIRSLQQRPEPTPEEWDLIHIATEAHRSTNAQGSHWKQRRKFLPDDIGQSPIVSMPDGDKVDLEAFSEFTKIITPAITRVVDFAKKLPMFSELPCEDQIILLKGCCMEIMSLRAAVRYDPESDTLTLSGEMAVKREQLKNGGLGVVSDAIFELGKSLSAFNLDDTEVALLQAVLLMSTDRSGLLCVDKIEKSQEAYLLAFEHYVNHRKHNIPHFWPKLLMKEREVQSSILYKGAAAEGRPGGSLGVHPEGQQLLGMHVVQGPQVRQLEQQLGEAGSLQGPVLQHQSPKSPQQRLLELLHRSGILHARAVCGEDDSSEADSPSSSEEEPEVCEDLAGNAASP
Summary of the method: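 Reporter transcript induction, read by capillary electrophoresis of 6-FAM-labelled RT-PCR products, reflects activity of a transfected THRa1-Gal4 fusion in HepG2 liver cells. Cells were dosed for 24 h; activity was fitted in the positive direction against DMSO.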

[3] = read-out: E-selectin (Homo sapiens) (UniProt P16581); experiment: BSK_3C_Eselectin: BioMAP Diversity Plus: 3C Assay for Eselectin Biomarker Activity (AID 2283015); conditions: primary human endothelial cells (HUVEC); actives raise or lower the signal
Summary of the method: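 ELISA read-out of E-selectin on endothelial monolayers after 24 h chemical treatment. Human umbilical vein primary cells served as the system, with DMSO defining baseline activity for bidirectional fitting.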

[4] = read-out: Interleukin-1 alpha (IL1a), IL1A (gene 3552); experiment: BSK_BE3C_IL1a: BioMAP Diversity Plus: BE3C Assay for Interleukin-1 alpha (IL1a) Biomarker Activity (AID 2283016); conditions: primary human bronchial epithelial cells; actives raise or lower the signal
Summary of the method: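 BE3C primary human bronchial epithelium; cpd 24 h; IL-1a by ELISA; bidirectional fit vs DMSO; parallel SRB (0.1% SRB, 10% TCA fix, 560 nm) for cytotoxicity.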

[5] = read-out: Monocyte Chemoattractant Protein-1 (MCP1), CCL2 (gene 6347); experiment: BSK_3C_MCP1: BioMAP Diversity Plus: 3C Assay for Monocyte Chemoattractant Protein-1 (MCP1) Biomarker Activity (AID 2283017); conditions: primary human endothelial cells (HUVEC); actives raise or lower the signal
Summary of the method: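 ELISA read-out of MCP-1 from human umbilical vein endothelial cell cultures harvested 24 h post-dosing. Gain or loss of signal was fitted relative to DMSO.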

[6] = read-out: Monocyte Chemoattractant Protein-1 (MCP1), CCL2 (gene 6347); experiment: BSK_4H_MCP1: BioMAP Diversity Plus: 4H Assay for Monocyte Chemoattractant Protein-1 (MCP1) Biomarker Activity (AID 2283018); conditions: primary human endothelial cells (HUVEC); actives raise or lower the signal
Summary of the method: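 ELISA read-out of MCP-1 from human vascular endothelial primary cells taken at 24 hours after compound exposure. Activity was fitted in both directions relative to DMSO, which served as negative control.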

[7] = read-out: Human Leukocyte Antigen - DR isotype (HLADR), HLA-DRA (gene 3122); experiment: BSK_3C_HLADR: BioMAP Diversity Plus: 3C Assay for Human Leukocyte Antigen - DR isotype (HLADR) Biomarker Activity (AID 2283019); conditions: primary human endothelial cells (HUVEC); actives raise or lower the signal
Summary of the method: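 ELISA readout of surface HLA-DR on human umbilical vein endothelium, taken 24 h after chemical treatment. Gain- and loss-of-signal were both fitted relative to DMSO.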

[8] = read-out: Interleukin-8 (IL8), CXCL8 (gene 3576); experiment: BSK_3C_IL8: BioMAP Diversity Plus: 3C Assay for Interleukin-8 (IL8) Biomarker Activity (AID 2283020); conditions: primary human endothelial cells (HUVEC); actives raise or lower the signal
Summary of the method: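 ELISA read-out of IL-8 from human umbilical vein endothelium, measured 24 h after chemical dosing. Activity is expressed relative to DMSO negative control, with both increases and decreases fitted.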

[9] = read-out: Monokine induced gamma interferon (MIG), CXCL9 (gene 4283); experiment: BSK_3C_MIG: BioMAP Diversity Plus: 3C Assay for Monokine induced gamma interferon (MIG) Biomarker Activity (AID 2283021); conditions: primary human endothelial cells (HUVEC); actives raise or lower the signal
Summary of the method: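 Read-out is ELISA detection of MIG on human umbilical vein endothelial cells, taken 24 h after dosing. Gain or loss of signal was scored relative to DMSO controls using bidirectional curve fitting.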

[10] = BSK_3C_SRB: Viability Assessment in the BioMAP Diversity Plus: 3C Assay (AID 2283023); conditions: primary human endothelial cells (HUVEC);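 further: fitted both ways against DMSO so a hit may be signal rise or drop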
Summary of the method: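 Absorbance at 560 nm of sulforhodamine B-stained (0.1%) total protein served as a cytotoxicity readout in human umbilical vein endothelial cells, 24 h after chemical treatment. Signal was fitted bidirectionally relative to DMSO.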

[11] = read-out: Matrix Metallopeptidase 1 (MMP1), MMP1 (gene 4312); experiment: BSK_BE3C_MMP1: BioMAP Diversity Plus: BE3C Assay for Matrix Metallopeptidase 1 (MMP1) Biomarker Activity (AID 2283024); conditions: primary human bronchial epithelial cells; actives raise or lower the signal
Summary of the method: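 Human bronchial epithelial cells (BE3C system) exposed to compound for 24 h; MMP1 then quantified by ELISA. Activity was fitted in both directions relative to DMSO.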

[12] = BSK_3C_Vis: BioMAP Diversity Plus: 3C Assay for Morphology Visualization (AID 2283025); conditions: primary human endothelial cells (HUVEC);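 further: fitted both ways so gain or loss versus DMSO counts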;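 on AC50: light microscopy image of cell morphology used as background control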
Summary of the method: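 Chemicals were added to primary human umbilical vein endothelium, cells were incubated 24 h, and morphology was then visualized by light microscopy. Gain or loss of signal was fitted bidirectionally relative to DMSO.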

[13] = read-out: Pselectin, SELP (gene 6403); experiment: BSK_4H_Pselectin: BioMAP Diversity Plus: 4H Assay for Pselectin Biomarker Activity (AID 2283026); conditions: primary human endothelial cells (HUVEC); actives raise or lower the signal
Summary of the method: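 ELISA read-out of P-selectin on human umbilical vein endothelium after 24 h of dosing. Values derive from bidirectional fitting relative to DMSO. Parallel SRB protein staining flagged overt cytotoxicity.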

[14] = BSK_4H_SRB: Viability Assessment in the BioMAP Diversity Plus: 4H Assay (AID 2283027); conditions: primary human endothelial cells (HUVEC);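 further: cells exposed to compound for 24 h before staining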;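 on AC50: curves fitted both ways versus DMSO so AC50 may be loss or gain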
Summary of the method: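 Human umbilical vein endothelial cells, 24 h after chemical dosing; total protein measured by 0.1% sulforhodamine B staining after 10% TCA fixation, read at 560 nm. Bidirectional fitting against DMSO.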

[15] = BSK_BE3C_SRB: Viability Assessment in the BioMAP Diversity Plus: BE3C Assay (AID 2283028); conditions: primary human bronchial epithelial cells;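 on AC50: fitted both ways so AC50 may mark signal gain or loss versus DMSO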
Summary of the method: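 Cells (human bronchial epithelial, primary) are treated with chemicals, and after 24 h the parallel cultures are fixed in 10% TCA. These are then stained with 0.1% SRB and read at 560 nm. Gain or loss of signal is fitted relative to DMSO.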

[16] = read-out: Thrombomodulin, THBD (gene 7056); experiment: BSK_3C_Thrombomodulin: BioMAP Diversity Plus: 3C Assay for Thrombomodulin Biomarker Activity (AID 2283029); conditions: primary human endothelial cells (HUVEC); actives raise or lower the signal
Summary of the method: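 Read-out is ELISA of thrombomodulin on human umbilical vein endothelium 24 h after chemical dosing. Gain or loss of signal is scored relative to DMSO. Overt cytotoxicity is checked in parallel cultures by sulforhodamine B staining.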

[17] = read-out: Urokinase-type plasminogen activator receptor (uPAR), PLAUR (gene 5329); experiment: BSK_4H_uPAR: BioMAP Diversity Plus: 4H Assay for Urokinase-type plasminogen activator receptor (uPAR) Biomarker Activity (AID 2283030); conditions: primary human endothelial cells (HUVEC); actives raise or lower the signal
Summary of the method: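 Cell-surface uPAR ELISA signal, measured 24 h after dosing human umbilical vein endothelial cells, was analyzed with bidirectional fitting relative to DMSO. Parallel SRB staining of total protein tracked overt cytotoxicity.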

[18] = read-out: Vascular endothelial growth factor receptor 2 (Homo sapiens) (UniProt P35968); experiment: BSK_4H_VEGFRII: BioMAP Diversity Plus: 4H Assay for Vascular endothelial growth factor receptor 2 (VEGFR2) Biomarker Activity (AID 2283031); conditions: primary human endothelial cells (HUVEC); actives raise or lower the signal;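 on AC50: cell-surface VEGFR2 protein level quantified by ELISA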
Summary of the method: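 ELISA read-out of VEGFRII in primary human umbilical vein endothelium, taken 24 h after chemical treatment. Responses are expressed relative to DMSO, with bidirectional fitting.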

[19] = target: human Retinoid X Receptor beta (RXRb), RXRB (gene 6257) (UniProt P28702); experiment: ATG_RXRb_TRANS: Attagene TRANS-FACTORIAL HepG2 Assay for human Retinoid X Receptor beta (RXRb) (AID 2283013; active means hit-call score of the fitted dose curve at least 0.9, where 1 is the maximum)
Chain of human Retinoid X Receptor beta (RXRb), RXRB (gene 6257) (P28702 whole entry, looked up, the tested form may be a part): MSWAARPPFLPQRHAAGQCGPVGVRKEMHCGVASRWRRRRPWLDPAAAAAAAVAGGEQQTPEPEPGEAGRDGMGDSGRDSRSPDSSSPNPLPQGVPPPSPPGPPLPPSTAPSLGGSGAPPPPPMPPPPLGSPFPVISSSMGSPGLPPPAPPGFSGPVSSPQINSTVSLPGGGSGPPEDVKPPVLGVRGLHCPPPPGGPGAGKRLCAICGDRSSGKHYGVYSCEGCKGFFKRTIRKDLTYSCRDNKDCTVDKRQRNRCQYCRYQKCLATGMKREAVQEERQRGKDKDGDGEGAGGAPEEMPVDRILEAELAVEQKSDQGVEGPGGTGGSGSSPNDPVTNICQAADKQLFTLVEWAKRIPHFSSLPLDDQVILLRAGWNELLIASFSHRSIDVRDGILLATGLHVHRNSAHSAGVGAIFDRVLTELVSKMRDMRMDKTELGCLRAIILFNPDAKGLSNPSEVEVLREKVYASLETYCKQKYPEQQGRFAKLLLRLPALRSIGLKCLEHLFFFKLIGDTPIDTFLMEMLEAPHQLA
Summary of the method: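 Transfect HepG2 with GAL4-UAS multi-reporter constructs (chimeric NR-Gal4, TRANS format); dose compound 24 h; isolate RNA, RT-PCR, FAM primer extension, HpaI digest; quantify by capillary electrophoresis; positive direction vs DMSO.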

[20] = target: human Vitamin D Receptor (VDR), VDR (gene 7421) (UniProt P11473); experiment: ATG_VDR_TRANS: Attagene TRANS-FACTORIAL HepG2 Assay for human Vitamin D Receptor (VDR) (AID 2283022; active means hit-call score of the fitted dose curve at least 0.9, where 1 is the maximum)
Chain of human Vitamin D Receptor (VDR), VDR (gene 7421) (P11473 whole entry, looked up, the tested form may be a part): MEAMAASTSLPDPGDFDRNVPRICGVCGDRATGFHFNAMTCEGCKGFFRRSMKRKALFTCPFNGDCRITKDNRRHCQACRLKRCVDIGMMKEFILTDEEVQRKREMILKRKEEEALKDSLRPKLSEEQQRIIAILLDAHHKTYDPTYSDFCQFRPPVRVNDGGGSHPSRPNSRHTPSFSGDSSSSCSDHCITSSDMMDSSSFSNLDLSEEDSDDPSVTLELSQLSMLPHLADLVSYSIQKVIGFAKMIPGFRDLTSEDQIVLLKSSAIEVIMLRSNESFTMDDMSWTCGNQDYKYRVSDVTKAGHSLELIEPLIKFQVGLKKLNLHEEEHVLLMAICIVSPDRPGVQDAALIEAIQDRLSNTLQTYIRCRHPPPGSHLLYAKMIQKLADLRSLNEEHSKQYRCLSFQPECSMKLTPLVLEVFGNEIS
Summary of the method: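 Steps: transfect HepG2 with GAL4-UAS-driven reporter constructs; dose compounds 24 h; isolate RNA, reverse-transcribe, PCR-amplify with 6-FAM-labelled primer extension and HpaI digestion; quantify fragments by capillary electrophoresis relative to DMSO.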

Measured: AC50

Chain of E-selectin (Homo sapiens) (P16581 whole entry, looked up): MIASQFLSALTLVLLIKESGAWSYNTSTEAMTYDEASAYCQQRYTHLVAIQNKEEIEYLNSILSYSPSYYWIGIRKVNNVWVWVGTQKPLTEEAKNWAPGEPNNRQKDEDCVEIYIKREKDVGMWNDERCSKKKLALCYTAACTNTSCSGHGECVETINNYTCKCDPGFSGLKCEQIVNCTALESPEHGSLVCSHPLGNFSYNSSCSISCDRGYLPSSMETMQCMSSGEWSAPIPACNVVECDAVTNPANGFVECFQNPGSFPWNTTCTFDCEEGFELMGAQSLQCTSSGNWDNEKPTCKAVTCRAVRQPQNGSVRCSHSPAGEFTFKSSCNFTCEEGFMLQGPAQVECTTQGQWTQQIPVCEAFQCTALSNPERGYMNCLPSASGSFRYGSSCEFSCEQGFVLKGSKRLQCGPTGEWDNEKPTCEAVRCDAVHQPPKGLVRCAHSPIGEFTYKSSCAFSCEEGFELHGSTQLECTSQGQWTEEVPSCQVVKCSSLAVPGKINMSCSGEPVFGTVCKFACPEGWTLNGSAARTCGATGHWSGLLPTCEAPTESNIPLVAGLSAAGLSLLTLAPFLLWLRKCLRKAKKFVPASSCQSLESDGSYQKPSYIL

Oc1cc2ccccc2cc1O
inactive: [1] | [2] | [3] | [4] | [5] | [6] | [7] | [8] | [9] | [10] | [11] | [12] | [13] | [14] | [15] | [16] | [17] | [18]

CCCCCCCCCCCC[N+](C)(C)Cc1ccccc1
inactive: [1] | [2]

CCOC(OCC)C(=O)c1ccccc1
inactive: [1] | [19] | [20]

CCCCC(CC)C(=O)O (configuration not stated)
inactive: [1] | [19] | [3] | [4] | [5] | [6] | [7] | [8] | [9] | [10] | [11] | [12] | [13] | [14] | [15] | [16] | [17] | [18]

CCCCC(CC)C(=O)OCCOCCOCCOCCOC(=O)C(CC)CCCC (configuration not stated)
active: [3] 13.6 µM | [7] 11.4 µM
inactive: [1] | [2] | [4] | [5] | [6] | [8] | [9] | [20] | [10] | [11] | [12] | [13] | [14] | [15] | [16] | [17] | [18]

c1ccc(CNc2ncnc3c2ncn3C2CCCCO2)cc1 (configuration not stated)
inactive: [1] | [19] | [20]

O=C1OC(=O)C(F)(F)C1(F)F
inactive: [1] | [2]

CN(Cc1cnc2nc(N)nc(N)c2n1)c1ccc(C(=O)N[C@@H](CCC(=O)O)C(=O)O)cc1
inactive: [1] | [19] | [3] | [4] | [5] | [6] | [7] | [8] | [9] | [10] | [11] | [12] | [13] | [14] | [15] | [16] | [17] | [18]

CC(=O)Nc1ccc(O)cc1
inactive: [1] | [2] | [3] | [4] | [5] | [6] | [7] | [8] | [9] | [10] | [11] | [12] | [13] | [14] | [15] | [16] | [17] | [18]

CCOC=O
inactive: [1] | [20]
active: [19] 6.71 µM

FC(OC(F)(F)C(F)(F)C(F)(F)F)C(F)(F)F (configuration not stated)
inactive: [1] | [19] | [20]

Clc1ccc(Nc2nnc(Cc3ccncc3)c3ccccc23)cc1
inactive: [1] | [2] | [5] | [6] | [7] | [8] | [9] | [20] | [11] | [12] | [13] | [14] | [15] | [16] | [17] | [18]
active: [3] 2.36 µM | [4] 1.67 µM

CC1CCC(CO)CC1 (configuration not stated)
inactive: [1] | [20]

N=C(N)c1ccc(OCCCCCOc2ccc(C(=N)N)cc2)cc1
active: [3] 0.932 µM | [7] 10.1 µM | [8] 12.3 µM | [12] 8.61 µM | [13] 7.2 µM | [17] 3.47 µM
inactive: [1] | [4] | [5] | [6] | [9] | [20] | [10] | [11] | [14] | [15] | [16] | [18]

CCN(CC)CC
inactive: [1] | [2] | [20]

Oc1c(Cl)cc(Cl)cc1Sc1cc(Cl)cc(Cl)c1O
active: [3] 31.1 µM and 29.8 µM | [4] 7.68 µM and 8.04 µM | [5] 36.2 µM and 35.9 µM | [6] 9.13 µM and 5.86 µM | [7] 15.5 µM and 22.3 µM | [8] 36 µM and 35.2 µM | [10] 15.7 µM and 13.3 µM | [13] 5.81 µM and 4.28 µM | [14] 23.9 µM and 23.7 µM | [15] 5.25 µM and 5.18 µM | [16] 11.1 µM | [17] 20 µM and 9.97 µM | [18] 5.09 µM and 4.99 µM
inactive: [1] | [2] | [20] | [11] | [16]

FCOC(C(F)(F)F)C(F)(F)F
inactive: [1] | [20]

COCC1CCC(CO)CC1 (configuration not stated)
inactive: [19]

NNc1nc(-c2ccc([N+](=O)[O-])cc2)cs1
inactive: [1] | [20]
active: [2] 48.5 µM

CCCCCCCCCCCCOC(=O)c1cc(O)c(O)c(O)c1
inactive: [1] | [2] | [20]

Brc1cc(Br)c(Oc2c(Br)cc(Br)c(Br)c2Br)cc1Br
inactive: [1] | [20]
